# A selection: hits, their analogues and other compounds. The true share with any hit is near 6.8%.
# A340 absorber – compound absorbs light at 340 nm. compound absorbance at 340 nm, fold over control. fold change at 10 µM. 65,000 tested, under 10 active. AID 708;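 active means at 10 µM dose, initial 340 nm absorbance at least 2 fold that of control wells; inactive means change under 2 fold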;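 further: initial absorbance extrapolated from kinetic A340 decline of NADH oxidation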
# Spn DPM-DC inh – S. pneumoniae DPM-DC inhibition; purified DPM-DC, PK/LDH coupled NADH fluorescence; calls only at 10 µM; 0.49% of 65,000 active; AID 556;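 active means the 320 compounds with the highest percent inhibition in the single-dose primary screen, excluding strongly autofluorescent ones, cut at about 32% in these data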;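 further: kinetic rate of NADH fluorescence loss reporting ADP formed by the decarboxylase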
# Autofluor 339 – intrinsic fluorescence of library compounds, ex339/em460 – biochemical, MLSMR library, data from DPM-DC assay, artefact control, profiling panel | compound autofluorescence, ex339/em460 nm, NADH buffer; hits give high values; 1 = no-compound wells, NADH background | AID 709 | 5.5% of 65,000 active | fluorescence fold increase at 10 µM;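 active means at 10 µM, mean starting fluorescence two-fold or more over control wells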;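 further: signal is the first read of a kinetic run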
# NADH enzymes – inhibitors of enzymes used to reach an NAD/NADH endpoint; 0.02% of 65,000 active; IC50, µM (top dose mostly 10 µM), for inactives: top-dose inhibition; coupled PK/LDH NADH assays, four targets;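 active means single-dose screening hits from any of four coupled enzyme assays that gave an IC50 when retested across doses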;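 further: the DPM-DC format reads NADH fluorescence rather than 340 nm absorbance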
# Spn MK inh – blocks S. pneumoniae mevalonate kinase. purified MK, PK/LDH-coupled NADH absorbance 340 nm. inhibition, % at 10 µM. 0.48% of 65,000 active. AID 555;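 active means ranked among the strongest by inhibition in the single 10 µM screen, a fixed top-ranked set picked for dose follow-up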
# PMK inhibit – S. pneumoniae PMK inhibition | 0.49% of 65,000 active | inhibition, % at 10 µM | purified PMK, PK/LDH-coupled NADH absorbance 340 nm;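 active means top-ranked compounds by inhibition in the single 10 µM screen, taking a fixed number of the strongest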;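 further: 0% = full reaction with DMSO carrier and 100% = background rate without enzyme reaction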
# * marks the source's active call; other numbers are inactive results; i = inactive; / = no result shown; + = active, no number.
SMILES,A340 absorber,Spn DPM-DC inh,Autofluor 339,NADH enzymes,Spn MK inh,PMK inhibit
CC1=CC(C)(C)Nc2ccc(C)cc21,1,i,2.6*,7%,5,6
Cc1ccc(-n2c(CSc3nc(C)cc(C)n3)nnc2SCC(=O)NCc2ccco2)cc1,0.96,i,1.1,11%,4,26*
CSc1ccccc1NC(=O)c1c(C)noc1C,1,i,1.1,4%,4,7
Cc1ccc(NC(=O)c2cc(N3CCOCC3)nc3ccccc23)cc1,1,i,1.6,10%,12,7
O=C(c1cc(-c2ccco2)on1)N1CCCc2ccccc21,1,i,1.2,29%,50*,31*
CCN1CCN(C(=O)c2cc3c(-c4ccc(Cl)cc4)nn(C)c3s2)CC1,1.1,i,1.8,8%,0,0
Cc1ccccc1-n1nnnc1SCc1ncc(-c2ccccc2)o1,1,i,1.1,5%,0,14
CNC(=O)c1cc2c(=O)n3cccc(C)c3nc2n1C,1.1,/,5*,8%,6,10
CCCOc1ccc(N2CC(C(=O)Nc3ncccc3C)CC2=O)cc1 (configuration not stated),0.97,i,1.1,7%,7,14
CCC(=O)Oc1ccc(-c2nc(-c3cccnc3)no2)cc1,1,i,1.1,7%,11,11
CCOC(=O)CSC1=Nc2ccccc2C2=NC(CC(=O)NCc3cccs3)C(=O)N12 (configuration not stated),1,i,1.2,3%,6,9
CCOC(=O)CSC1=Nc2ccccc2C2=NC(CC(=O)NCc3ccccc3)C(=O)N12 (configuration not stated),1,i,3*,10%,9,9
Cc1ccc2c(c1)nc(NCCO)n2C,1,i,2.1*,10%,4,13
Cn1nc(-c2ccc(Cl)cc2)c2cc(C(=O)N3CCOCC3)sc21,1.1,i,1.3,11%,6,21
O=C(CSc1ncnc2nc[nH]c12)N1CCN(c2ccc(Cl)cc2)CC1,1,i,1.2,2%,2,3
COc1ccc(-n2c(SCC(N)=O)nc3sc4c(c3c2=O)CCN(C)C4)cc1,1.1,i,1.1,6%,0,8
CCNc1ccc2c(Cl)cc(=O)oc2c1,1,/,2.9*,1%,i,0
COc1cc2[nH]c3c(N4CCN(c5ccc(Cl)cc5)CC4)ncnc3c2cc1OC,1.1,i,2.4*,3%,1,9
CCN(CC)CCCN(Cc1cc2cc(OC)ccc2[nH]c1=O)C(=O)Nc1ccccc1,0.99,i,1.8,7%,2,16
Cc1ccc2[nH]c3c(N4CCCCCC4)ncnc3c2c1,1.1,i,1.3,3%,0,8
COCCNC(=O)CN1CCC(NC(=O)Nc2ccc(C(F)(F)F)cc2)CC1,0.96,i,1.1,3%,5,13
CCc1ccccc1NC(=O)COC(=O)C1CC(=O)N(c2ccc(F)cc2)C1 (configuration not stated),1,i,1.1,3%,3,5
CCOc1cc(-c2cc(-c3ccc(N)cc3)nc(N)c2C#N)ccc1O,1.1,/,3.6*,9%,12,5
Cc1ccc2cc(CN(CC3CCCO3)S(=O)(=O)c3cccc4nsnc34)c(=O)[nH]c2c1 (configuration not stated),1.1,i,1,5%,8,3
CN(C)C=Nc1ncc2c([nH]c3ccccc32)c1C#N,1.2,i,2.1*,9%,2,11
SMILES,A340 absorber,Spn DPM-DC inh,Autofluor 339,NADH enzymes,Spn MK inh,PMK inhibit
COc1ccccc1-n1c(=O)[nH]c2c(C(N)=O)nc(C3CCCCC3)nc21,1,i,1.8,11%,9,4
Cc1ccc(CN2CC34C=CC(O3)C(C(=O)NCc3ccc5c(c3)OCO5)C4C2=O)cc1 (configuration not stated),1.1,i,1.1,3%,9,0
COCCNc1cc(C)c(C#N)c2nc3ccccc3n12,1,/,2.3*,7%,9,5
Cn1nc(-c2ccc(Cl)cc2)c2cc(C(=O)NCCN3CCOCC3)sc21,1.1,/,2.1*,8%,5,10
CC(C)C(=O)Nc1nnc(SCC(=O)NCc2cccs2)s1,0.98,i,1.1,6%,9,8
CCOC(=O)c1ccccc1NC(=O)c1cccs1,1,i,1.1,4%,7,4
O=C(NCCN1CCN(c2ccccc2F)CC1)C1CCCN(S(=O)(=O)c2cnc[nH]2)C1 (configuration not stated),0.99,i,1.1,8%,11,12
COc1ccc(C)cc1-n1nnnc1SCc1cc(=O)n2cc(C)ccc2n1,1.1,i,2.1*,11%,0,12
Cc1cc2c(cc1C)NC(CC(=O)NCc1ccccc1)C(=O)N2 (configuration not stated),1.2,/,2.1*,0%,0,0
c1ccc(-c2onc3cc4c(cc23)OCCO4)cc1,1.1,i,1.1,5%,16,0
COc1cc(C)nc(Nc2nc(C)c(C(C)=O)s2)n1,1.1,i,1.1,3%,1,4
CCCCCOC(=O)C1=C(C)N(C)C(=O)NC1c1cc(Br)c(O)c(OC)c1 (configuration not stated),1,i,1,3%,8,10
CCN1CCN(CCCNC(=O)c2cn(CCOC)c(=O)c3c2c2ccccc2n3C)CC1,1,i,3*,4%,1,6
c1ccc2nc(-c3nc4ccccc4[nH]3)ccc2c1,1,/,2.3*,3%,2,0
CC(C)(C)CC(=O)Nc1nnc(-c2cccs2)s1,1.1,+,1.3,17%,0,14
COc1ccc(N2CCN(C(c3ccccc3)c3sc4nc(C)nn4c3O)CC2)cc1 (configuration not stated),0.99,i,1,2%,6,6
Cc1cc(N=Cc2cc(Br)ccc2O)no1,1,i,1.1,7%,11,18
Cc1ccc2cc(COC(=O)c3ccncc3)c(=O)[nH]c2c1,1.1,i,1.2,11%,7,4
N#Cc1cc2cc3c(cc2nc1N1CCOCC1)OCO3,1.1,/,3.8*,5%,0,10
S=c1[nH]nc(-c2ccccc2)n1C1C=CCCC1 (configuration not stated),0.99,+,1.1,9%,14,11
Cc1cc2nn(-c3cccc4ccccc34)nc2cc1N,1.2,/,3.6*,13%,14,12
COc1cccc(NC(=O)CC2SC(=Nc3ccccc3)NC2=O)c1 (configuration not stated),0.98,i,1,2%,0,12
COc1ccc(-c2cc3nc(C)c(CCC(=O)N4CCCCC4)c(C)n3n2)c(OC)c1,1.1,i,2,21%,0,40*

# Bioassay records (PubChem BioAssay)
